Results filed as inconclusive are left out. Entries that show only a call come without a potency. Values without a mark were called inactive. The source made the active and inactive calls. Calls come from the whole dose curve; as a rule, active = well fitted cell-killing curve with a large enough effect; inconclusive = small, poorly fitted or top-dose-only effect, or effect the other way; inactive = no such curve, though single readings can be large or run the other way.
Potency is the fitted concentration of half-maximal effect.

The first assay is described as follows: Viability qHTS for spleen associated tyrosine kinase inhibitor (SYKi) naive MV4-11 cells (AID 1963823). Note: nearly all actives have a fitted effect of over 40% in size. To be noted: MV4-11 AML viability, CellTiter-Glo luminescence, 72 h; series mostly up to 45 µM. Put shortly: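 CellTiter-Glo luminescence, 10 min room-temperature incubation, gave viability. Cells: naive MV4-11 (500/well), treated 72 hr at 37 C, 5% CO2.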
On the technique in general: Quantitative high-throughput screening tests each substance at several concentrations.
Take `[O-][n+]1cccc(-c2nc3c(Cl)cccc3cc2[C@@H](Nc2ncnc3cccnc23)C(F)(F)F)c1`: the Potency was 4.17 µM (active). Still for that read-out and setting: the result for `CCc1c(CC(N)=O)c2cc(OCCCP(=O)(O)O)ccc2n1Cc1ccccc1` reads “inactive”; that for `Cc1cc(C(=O)Nc2nc3cccc(Cl)c3n2C2CCCCN(C(=O)/C=C/CN(C)C)C2)ccn1` (configuration not stated), 5.17 µM (active). For `Cc1cn2cc(C(=O)N(C)CCO)cc(NC3CCOc4cccc(C)c43)c2n1` (configuration not stated), the Potency result was “inactive”.

As to `N#Cc1cnc2c(Cl)cc(NCc3cn(CCN4CCCCCC4)nn3)cc2c1Nc1ccc(F)c(Cl)c1`, the Potency is 9.2 µM (active). As to `CC1(C=O)CC[C@]2(C(=O)O[C@@H]3O[C@H](CO)[C@@H](O)[C@H](O)[C@H]3O)CC[C@]3(C)C(=CCC4[C@@]5(C)C[C@H](O)[C@H](O[C@@H]6OC[C@@H](O)[C@H](O)[C@H]6O)[C@@](C)(CO)C5CC[C@]43C)C2C1` (some centres not stated), the viability (% of control) is 95.5% [at 9.25 µM].

`Cc1cccc(Nc2cc(Cl)nc(SCC(=O)O)n2)c1C`: the Potency entry is “inactive”. On the same count and under the same terms, next, `CCCCCCOC(=O)NC(=N)c1ccc(NCc2nc3cc(C(=O)N(CCC(=O)OCC)c4ccccn4)ccc3n2C)cc1`: 2.35 µM (active); `COC1OC(=O)C2=C1C1(C)CCCC(C)(C)C1CC2O` (configuration not stated): “inactive”. Regarding `O=C(Nc1ccc(S(=O)(=O)C(F)(F)F)cc1)C1=CCN(c2ncccc2C(F)(F)F)CC1`, the Potency was 5.8 µM (active). On to `C=CC(=O)N1CCC[C@@H](n2nc(-c3cccc(C(=O)Nc4ccc(C(C)C)c(C)c4)c3)c3c(N)ncnc32)C1`, for which the Potency is 1.46 µM (active).

Turning to `COc1ccc(CC2NCCc3c2[nH]c2ccc(C)cc32)cc1OC` (configuration not stated), the Potency was 9.2 µM (active).

Another assay can be described thus: Viability qHTS for spleen associated tyrosine kinase inhibitor (SYKi) drug resistant MV4-11 cells (AID 1963824). Note: nearly all actives have a fitted effect of over 35% in size. To be noted: SYKi-resistant MV4-11 viability, CellTiter-Glo, 72 h; series mostly up to 45 µM. Put shortly: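 SYK-inhibitor-resistant MV4-11 AML cells were seeded at 500 per well onto compound and cultured 72 hours (37 °C, 5% CO2). CellTiter-Glo was then added, and after 10 min at room temperature, luminescence gave viability.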
For the compound `C[C@@H]1CCC2C(C)(C)[C@H](O)CC[C@]2(C)[C@@]12Cc1c(O)cc3c(c1O2)CNC3=O` (some centres not stated), the Potency entry is “inactive”.

Take `CC1=C(C(=O)O[C@@H]2O[C@H](COC3OCC(O)C(O)C3O)[C@@H](O)[C@H](O)[C@H]2O)C(C)(C)CCC1` (some centres not stated): the Potency entry was “inactive”. For `CSc1cc2c(s1)c1cnn(Cc3ccccc3F)c(=O)c1n2C`, the Potency result is “inactive”. `C[C@@H]1O[C@@H](O[C@H]2[C@H](O[C@H]3[C@H](O)[C@@H](C(=O)O)O[C@@H](O[C@H]4CC[C@@]5(C)C(CC[C@]6(C)C5CC[C@]57OC[C@@]8(CCC(C)(C)CC85)[C@H](O)C[C@]76C)C4(C)C)[C@@H]3O[C@@H]3O[C@H](CO)[C@@H](O[C@@H]4OC[C@@H](O)[C@H](O)[C@H]4O)[C@H](O)[C@H]3O)O[C@H](CO)[C@H](O)[C@@H]2O)[C@H](O)[C@H](O)[C@H]1O` (some centres not stated): the viability, % of control is 94.7% [at 9.25 µM].

Turning to `O=C(CCc1nnc2n(Cc3ccc(Cl)cc3)c(=O)c3ccccc3n12)NCCC1=CCCCC1`, the Potency entry is “inactive”. On to `Nc1ccc(-c2cnc(N)c(-c3ccc(Cl)cc3)c2)cn1`, for which the Potency is 8.2 µM (active). On to `CC1CCC23COC(=O)C2=CC(O)CC3C1(C)CCC1=CC(O)OC1=O` (configuration not stated), for which the Potency result was “inactive”. On the same count and under the same terms, the result for `C/C=C/C=C/C(CC(=O)O)Nc1ccc(C=O)cc1` (configuration not stated) reads “inactive”. On the same count and under the same terms, next, `Cc1cc(NC(=O)c2cccc(NC(=O)/C=C/CN(C)C)c2)ccc1Nc1nccc(-c2cccnc2)n1`: 2.31 µM (active).

`C=C[C@H]1[C@H](O[C@@H]2O[C@H](CO)[C@@H](O)[C@H](O)[C@H]2O)OC=C(C(=O)OC)[C@H]1C[C@@H]1c2cc(O)c(O)cc2CCN1C(C)=O`: the Potency result is “inactive”. `Cc1cc(O)cc(O[C@@H]2O[C@H](CO)[C@@H](O)[C@H](O)[C@H]2O)c1`: the Potency entry is “inactive”. With `O=C(Nc1ccccc1)c1ccc(Nc2nnc(-c3ccc(O)cc3)c3ccccc23)cc1`, the Potency is 23.1 µM (active). For the compound `CC1CCC2(C)C(CC(O)C(O)C23CO3)C1(C)CCC1=CC(O)OC1=O` (configuration not stated), the Potency entry was “inactive”. Regarding `CCC(CCO[C@@H]1O[C@H](CO[C@H]2OC[C@](O)(CO)[C@H]2O)[C@@H](O)[C@H](O)[C@H]1O)C(C)(C)O` (some centres not stated), the Potency result was “inactive”. The same measure, in the same setting: the result for `NC(=O)c1ccc(OCC2NC(=O)C3CCCN3C2=O)cc1` (configuration not stated) reads “inactive”; that for `C=CC(C)(C)c1[nH]c2ccccc2c1C[C@@H]1NC(=O)[C@H](C)NC1=O`, “inactive”.

For the compound `O=C(C[C@@H]1C(C(=O)O)=CO[C@@H](O[C@@H]2O[C@H](CO)[C@@H](O)[C@H](O)[C@H]2O)/C1=C\CO)OCCc1ccc(O)c(O)c1`, the Potency entry was “inactive”. Take `Cc1ncc(Cl)cc1NCc1ccc(C(=O)NC(CC2CCCC2)C(=O)NC2CC2)s1` (configuration not stated): the Potency was 18.6 µM (active). As for `CC(C)(C#N)c1ccc(N2C(=O)OCc3cnc4ccc(-c5cnc6ccccc6c5)cc4c32)cc1`, the Potency is 1.46 µM (active). On to `O=C(OC[C@H]1O[C@H](O[C@H]2CO[C@H](CO)[C@@H](O)[C@@H]2O)[C@H](O)[C@@H](O)[C@H]1O)c1ccccc1`, for which the Potency entry was “inactive”. Take `COC(=O)C1=COC(O[C@@H]2O[C@H](CO)[C@@H](O)[C@H](O)[C@H]2O)C2C(C)C(=O)CC12` (some centres not stated): the Potency entry is “inactive”. Take `CCCC(=O)Nc1cccc(NC(=O)c2ccccc2Br)c1`: the Potency entry was “inactive”. For the compound `C=C[C@H]1[C@H](O[C@@H]2O[C@H](CO)[C@@H](O)[C@H](O)[C@H]2O)OC=C(C(=O)OC)[C@H]1CC(=O)O`, the Potency result is “inactive”. With `Cn1cnc2c(NCc3ccccc3)nc(NCCO)nc21`, the Potency entry was “inactive”.

For the compound `CC(=O)O[C@]1(C(C)=O)CC[C@H]2[C@@H]3CCC4=CC(=O)CCC4=C3[C@@H](c3ccc(N(C)C)cc3)C[C@@]21C`, the Potency was 20.6 µM (active).

For the compound `COC(=O)C1=COC(OC2OC(CO)C(O)C(O)C2O)C2C(C)C(OC(=O)/C=C/c3ccc(O)cc3)C(O)C12` (configuration not stated), the Potency result is “inactive”. Take `CC(=O)O[C@@H]1[C@H](O[C@@H]2O[C@H](CO)[C@@H](O)[C@H](O)[C@H]2O)[C@@H](O[C@@H]2O[C@@H](C)[C@H](O)[C@@H](O[C@@H]3O[C@H](CO)[C@@H](O)[C@H](O)[C@H]3O)[C@H]2O)[C@H](OC(=O)[C@]23CCC(C)(C)C[C@H]2C2=CCC4[C@@]5(C)C[C@H](O)[C@H](O[C@@H]6O[C@H](C(=O)O)[C@@H](O)[C@H](O)[C@H]6O)[C@@](C)(C(=O)O)C5CC[C@@]4(C)[C@]2(C)CC3)O[C@@H]1C` (some centres not stated): the viability, % of control is 91.2% [at 9.25 µM].

For the compound `C[C@@H]1O[C@@H](O[C@H]2[C@H](O[C@H]3[C@H](O[C@H]4CC[C@@]5(C)C(CC[C@]6(C)C5CC=C5[C@@H]7CC(C)(C)C[C@@H](O)[C@]7(C)CC[C@]56C)[C@@]4(C)CO)O[C@H](C(=O)O)[C@@H](O)[C@@H]3O)O[C@H](C(=O)O)[C@H](O)[C@@H]2O)[C@H](O)[C@H](O)[C@H]1O` (some centres not stated), the viability, % of control was 86.7% [at 9.25 µM]. As for `[O-][n+]1cccc(-c2nc3c(Cl)cccc3cc2[C@@H](Nc2ncnc3cccnc23)C(F)(F)F)c1`, the Potency is 13.2 µM (active).

`CCc1c(CC(N)=O)c2cc(OCCCP(=O)(O)O)ccc2n1Cc1ccccc1`: the Potency entry is “inactive”. The same measure, in the same setting: next, `Cc1cc(C(=O)Nc2nc3cccc(Cl)c3n2C2CCCCN(C(=O)/C=C/CN(C)C)C2)ccn1` (configuration not stated): 8.2 µM (active); `Cc1cn2cc(C(=O)N(C)CCO)cc(NC3CCOc4cccc(C)c43)c2n1` (configuration not stated): “inactive”. The same measure, in the same setting: next, `N#Cc1cnc2c(Cl)cc(NCc3cn(CCN4CCCCCC4)nn3)cc2c1Nc1ccc(F)c(Cl)c1`: 13 µM (active). Regarding `CC1(C=O)CC[C@]2(C(=O)O[C@@H]3O[C@H](CO)[C@@H](O)[C@H](O)[C@H]3O)CC[C@]3(C)C(=CCC4[C@@]5(C)C[C@H](O)[C@H](O[C@@H]6OC[C@@H](O)[C@H](O)[C@H]6O)[C@@](C)(CO)C5CC[C@]43C)C2C1` (some centres not stated), the viability, % of control was 103% [at 9.25 µM]. In the case of `Cc1cccc(Nc2cc(Cl)nc(SCC(=O)O)n2)c1C`, the Potency entry was “inactive”.

On to `CCCCCCOC(=O)NC(=N)c1ccc(NCc2nc3cc(C(=O)N(CCC(=O)OCC)c4ccccn4)ccc3n2C)cc1`, for which the Potency is 1.48 µM (active). On to `COC1OC(=O)C2=C1C1(C)CCCC(C)(C)C1CC2O` (configuration not stated), for which the Potency result was “inactive”. As to `O=C(Nc1ccc(S(=O)(=O)C(F)(F)F)cc1)C1=CCN(c2ncccc2C(F)(F)F)CC1`, the Potency was 3.66 µM (active). For `C=CC(=O)N1CCC[C@@H](n2nc(-c3cccc(C(=O)Nc4ccc(C(C)C)c(C)c4)c3)c3c(N)ncnc32)C1`, the Potency was 2.31 µM (active). Same read-out and setting: the result for `COc1ccc(CC2NCCc3c2[nH]c2ccc(C)cc32)cc1OC` (configuration not stated) reads 7.31 µM (active).

The record behind these values is PubChem BioAssay (NCATS).
